Screening data deposited in PubChem BioAssay by National Center for Advancing Translational Sciences (NCATS).
Most compounds without a hit are left out; they make up all but 10% or so of the library.
hNpr1 antagonist = antagonists of human natriuretic peptide receptor Npr1 | P16066 | HEK293 hNpr1 GloSensor cGMP, ANP-stimulated luminescence | Potency, µM (titrated, usually from 46.3 µM), for inactives: top-dose activity change, negative = inhibition, most hits filed as inhibitors | 76,000 tested, 1.6% active; calls by dose curve; also: % is scaled to controls: 0 for no effect and ±100 for the full control effect; nearly all actives have a fitted effect of over 60% in size
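Compound pre-incubated 30 min at room temperature on GloSensor-loaded HEK293 cells stably carrying hNpr1 and the pGS-40F cGMP biosensor. Stimulation uses hNppA at 0.1 nM final; luminescence is taken at baseline and 20 min post-agonist.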
NIH3T3 tox = cytotoxic compounds in NIH 3T3 cells; NIH 3T3 viability, CellTiter-Glo ATP luminescence, 48-72 h; Potency, µM (series often up to 96.7 µM), for the others: at the top dose activity change, negative = cytotoxicity, actives largely listed as inhibitors; 94,000 tested, 4.3% active; also: % is scaled to controls: 0 for no effect and ±100 for the full control effect; nearly all actives have a fitted effect of over 55% in size
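ATP-dependent luminescence (CellTiter-Glo) served as the viability signal for NIH 3T3 cells treated with compound for 48 or 72 hr at 37 °C.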
HEK293 tox = HEK 293 cell cytotoxicity; 94,000 tested, 6.6% active; HEK 293 viability, ATP luminescence (CellTiter-Glo), 48-72 h; Potency, µM (doses to about 115 µM), inactives show at the highest dose activity change, negative = cytotoxicity, usual class: inhibitors; also: % is scaled to controls: 0 for no effect and ±100 for the full control effect; nearly all actives have a fitted effect of over 60% in size
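Cytotoxicity was scored by loss of ATP-coupled luminescence (CellTiter-Glo) in HEK 293 cells. Compound treatment ran 48 or 72 hr at 37 degree Celsius, 5% CO2, 95% humidity.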
Luciferase inh = blocks purified firefly luciferase enzyme activity. AID 1347043. 76,000 tested, 2.5% active. purified P. pyralis luciferase, luminescence, biochemical. P08659. Potency, µM (titrated, usually from 115 µM), hits mostly inhibitors; also: % is scaled to controls: 0 for no effect and ±100 for the full control effect; nearly all actives have a fitted effect of over 65% in size
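Purified P. pyralis luciferase (10nM final) in 50mM Tris acetate pH 7.5, 10mM Mg acetate, 0.01% Tween-20, 0.05% BSA with 10uM D-luciferin and 10uM ATP. Compounds titrated qHTS. Luminescence imaged on CCD.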
GPT2 inh = inhibitors of human GPT2 alanine aminotransferase. Recombinant GPT2, coupled pyruvate oxidase/HRP Amplex Red fluorescence. Potency, µM (highest dose often 57.7 µM), without a hit: at the top dose activity change, negative = inhibition, usual class: inhibitors. 100,000 tested, 0.25% active; also: % is scaled to controls: 0 for no effect and ±100 for the full control effect; nearly all actives have a fitted effect of over 60% in size
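Inhibition is scored from Amplex Red fluorescence generated when pyruvate oxidase and HRP act on pyruvate released by GPT2. Reactions contain 10ng/uL enzyme, 250uM a-KG and 2mM L-alanine and run 30 min at room temperature.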
Npr1 antag conf = confirmation of human Npr1 natriuretic peptide receptor antagonists; 1,400 tested, 76% active; shares compounds with hNpr1 antagonist; Potency, µM (series often up to 57.6 µM), inactives show at the highest dose activity change, negative = inhibition, usual class: inhibitors; AID 1347044; HEK293 hNpr1 cGMP GloSensor luminescence, ANP-stimulated; calls by dose curve; also: nearly all actives have a fitted effect of over 70% in size
NPR2 antag = hNpr2 antagonism, selectivity versus Npr1. HEK293 hNpr2 GloSensor cGMP luminescence, CNP-stimulated. shares compounds with hNpr1 antagonist. Potency, µM (doses to about 57.6 µM), for the others: at the highest dose activity change, negative = inhibition, actives largely listed as inhibitors. 1,400 tested, 67% active; calls by dose curve; also: nearly all actives have a fitted effect of over 70% in size
FLuc counter = FLuc enzyme inhibition, Npr1 counter-screen; shares compounds with hNpr1 antagonist; purified FLuc enzyme, luminescence, Km substrate; Potency, µM (titrated, usually from 57.6 µM), inactives show top-dose activity change, negative = inhibition, hits mostly inhibitors; 1,400 tested, 0.7% active; AID 1347047; also: series mostly up to about 58 µM; 0% is about no effect
GloSensor ctrl = counter-screen for Npr1 antagonists: GloSensor control cell line; shares compounds with hNpr1 antagonist; HEK293 GloSensor cGMP, SNP-stimulated, luminescence; Potency, µM (highest dose often 57.6 µM), without a hit: at the top dose activity change, negative = inhibition, hits mostly inhibitors; 1,400 tested, 69% active; AID 1347051; calls by dose curve; also: % is scaled to controls: 0 for no effect and ±100 for the full control effect; nearly all actives have a fitted effect of over 70% in size
Numbers without * were called inactive; i = inactive; ? = inconclusive; . = no result given; [ ] = remark or other dose. Unless noted, calls follow the shape of the dose curve; as a rule, active = well fitted curve in the direction sought with a large enough effect; inconclusive = small, poorly fitted or top-dose-only effect, or another doubt; inactive = no such curve, though single readings can be large; an effect the other way counts as inactive or inconclusive. Potency is read from the fitted curve at half-maximal effect.

SMILES	hNpr1 antagonist	NIH3T3 tox	HEK293 tox	Luciferase inh	GPT2 inh	Npr1 antag conf	NPR2 antag	FLuc counter	GloSensor ctrl
O=C(c1ccc(Cl)cc1Cl)N1CCN(c2cc(-c3ccccc3)[nH]n2)CC1	10µM*	32µM*	20µM*	i	i	14µM*	19µM*	1%	14µM*
Cc1ccc(C(=O)N2CCC3(CC2)CC(N(Cc2ccc(F)cc2)C2CC2)CCO3)cc1 (stereo not drawn)	?	?	?	i	i	.	.	.	.
COc1ccc2cc(C3CN(C(=O)c4cc(C(C)=O)n[nH]4)CCO3)ccc2c1 (stereo not drawn)	?	?	?	?	1%	.	.	.	.
Cn1c(CNC(=O)c2ccc3nccn3c2)nc2cc(C(F)(F)F)ccc21	11µM*	?	?	i	?	22µM*	19µM*	-10%	27µM*
COCCOc1ccc2c(n1)CCN(C(=O)c1ccc(OC)cc1)C2	2%	-10%	5%	i	0%	.	.	.	.
Cc1nn(CCC#N)c(C)c1[C@@H]1C=C[C@@H](NCc2ccc(F)cc2)C1	-3%[70.6 µM]	2%[174 µM]	-15%[172 µM]	i	-22%[88.5 µM]	.	.	.	.
COC(=O)c1cccc(NC(=S)N[C@H]2CO[C@H]3[C@@H]2OC[C@H]3OC(=O)Nc2cccc(C(F)(F)F)c2)c1	?	?	45µM*	i	2%	27µM*	22µM*	-5%	22µM*
CC(C)NC(=O)c1nc(-c2cccc(F)c2)c2cnccn12	-6%[70.6 µM]	-26%[138 µM]	-3%[172 µM]	i	5%[88.5 µM]	.	.	.	.
CN1CC(=O)N(C2CCC2)Cc2c1ncnc2N1CCOCC1	.	i	i	.	-18%	.	.	.	.
CN(Cc1ccccc1)Cc1cccn1C	0%[70.6 µM]	-11%[174 µM]	0%[230 µM]	i	i	.	.	.	.
Cc1noc2c(NCCCn3ccnc3)cc(-c3ccc(Cl)cc3)nc12	3%[70.6 µM]	?	?	i	4%[88.5 µM]	.	.	.	.
CC(C)c1noc(-c2cn(C3CCN(C(=O)c4ccc(Cl)s4)C3)nn2)n1 (stereo not drawn)	8.9µM*	?	?	i	i	12µM*	12µM*	-1%	14µM*
O=C(Nc1ccc(Cl)cc1)c1nc2c(o1)CCN(Cc1ccncc1)CC2	1.3µM*	?	?	i	0%[88.5 µM]	3.5µM*	3.5µM*	-22%[86.2 µM]	3.5µM*
O[C@@H]1CC(CNCc2cccc(Cl)c2)(COc2ccccc2)C[C@@H]1O (stereo partly drawn)	-28%[70.6 µM]	?	100µM*	i	-10%[88.5 µM]	?	31µM*	-7%[86.2 µM]	-27%[86.2 µM]
NC(=O)N1CCCC(C(=O)NCCc2noc(-c3ccccc3)n2)C1 (stereo not drawn)	2%	i	5%	i	-6%	.	.	.	.
COc1cc(NC(=O)Cn2c(N3CCC(C)CC3)nc(C)cc2=O)cc(OC)c1	6.3µM*	?	?	i	-11%	9.7µM*	12µM*	3%	6.9µM*
Cc1nnc(-c2cc(-c3ccc(CO)cc3)ccn2)n1CCc1ccccc1	4%[70.6 µM]	-24%[138 µM]	?	i	-6%[88.5 µM]	.	.	.	.
CC(C)c1noc(-c2cn(C3CCN(C(=O)c4ccc(OC(F)(F)F)cc4)C3)nn2)n1 (stereo not drawn)	14µM*	?	?	i	5%	14µM*	19µM*	2%	15µM*
COc1ccc(C2(C(=O)N3CCC4(CC3)C(OC)CN4c3cccc(F)c3)CC2)cc1 (stereo not drawn)	11µM*	?	45µM*	i	i	?	14µM*	2%	-23%
Cc1nn2c(c1-c1ccccc1Oc1ccccc1)N(C(=O)Cc1cccc(F)c1)CCC2	?	40µM*	?	i	?	?	?	1%	-23%
Cc1ccc(NC(=O)N2CCC3(CC2)CC(Cc2nc(-c4ccccc4)no2)CCO3)cc1C (stereo not drawn)	10µM*	?	?	i	-21%	12µM*	15µM*	-6%	12µM*
CNC(=O)c1cccc(NC(=O)c2nc(C(O)c3ccccc3F)oc2C)c1 (stereo not drawn)	35µM*	?	79µM*	i	-2%[88.5 µM]	31µM*	31µM*	2%[86.2 µM]	31µM*
COc1ccc(C2Cn3nnc(C(=O)N4CCN(C(=O)c5ccc(F)cc5Cl)CC4)c3CO2)cc1 (stereo not drawn)	11µM*	-26%	?	i	-6%	22µM*	22µM*	0%	19µM*
COc1ccccc1CN1CCC2(CC1)COCCN2C(=O)OCc1ccccc1	-15%[70.6 µM]	?	?	i	-16%[88.5 µM]	.	.	.	.
O=C(CCC1CCN(S(=O)(=O)c2ccc(F)cc2)CC1)NCc1nc2ccccc2[nH]1	11µM*	-44%	?	i	i	19µM*	22µM*	0%	15µM*
CCc1ccc(NC(=O)C2CCN(c3cc(C(F)(F)F)ncn3)CC2)cc1	7.9µM*	?	?	i	i	11µM*	11µM*	-1%	9.7µM*
CN1CCC2(C1)CN(CC1CCOCC1)c1ccc(C(=O)NCc3ccccc3)cc12 (stereo not drawn)	3%[70.6 µM]	?	?	i	0%[88.5 µM]	.	.	.	.
